Measured values reported in article PMC13494018.

B1: design_608_fd41b8f9-4da9-4c78-93ec-aaa316ed4933_287_dldesign_0_cycle1_af2pred (protein)
chain: MEAENMEKAIKKLREGKAALKTTPEEAARVLRAQAKELKELAKKSSPENAAFMETQAKAMEKKAKELEAKAAA
B2: design_608_fd41b8f9-4da9-4c78-93ec-aaa316ed4933_209_dldesign_0_cycle1_af2pred (protein)
chain: AEEEEEKKREKLLEEAKKLGKEAAKYVKKAIAKGKTEEATALAAEASKALLALYDLDAAGEPYEKAKAEYDKIKELTEKIKALAE
B3: design_608_fd41b8f9-4da9-4c78-93ec-aaa316ed4933_796_dldesign_0_cycle1_af2pred (protein)
chain: EEAKEKAKKLEEEALKKAKEAGELIGKPKQVVHLTKLAIEDPELIPLAKKAILEAAKELKKKDPEKGKKAEELAKEMEKYVKEANKLK
B4: design_608_fd41b8f9-4da9-4c78-93ec-aaa316ed4933_228_dldesign_0_cycle1_af2pred (protein)
chain: GEEVIKEIAEEEIKEAEKTLKEAEKLLKKGGTEEAKEAVEKAKEYIKKGKEKLEEGDYKTAYSLATLGKHNAEIAIKLIKEKN
B5: design_608_fd41b8f9-4da9-4c78-93ec-aaa316ed4933_581_dldesign_0_cycle1_af2pred (protein)
chain: SEELEKVKKLLEKGIETAKKNPVKGASLLLKAEHMAKQLAEKKKGTEEAKELEELSKKAKEEFDKAAKKISE
B6: design_608_fd41b8f9-4da9-4c78-93ec-aaa316ed4933_544_dldesign_0_cycle1_af2pred (protein)
chain: AAAAAAEAAAKVAKVKELAKEAAEDPSKAPEVYKEGKKIADAATPETAAAIAAEMHKGHEERAENSWKRSRE
B7: design_608_fd41b8f9-4da9-4c78-93ec-aaa316ed4933_615_dldesign_0_cycle1_af2pred (protein)
chain: DPAEELAKKLLEIADLAAKPETLEKALEEAEKLKEEALKLAEKYADDPALKKKYLKAAKTAESFIEDIKRSKEL
B8: design_608_fd41b8f9-4da9-4c78-93ec-aaa316ed4933_509_dldesign_0_cycle1_af2pred (protein)
chain: EEEKSKLTREAADAVRTFGKNATKARPEMSRLEVMDKIDAGLENPELLKETTEEYAEAAKEKGLEEDAEKIKESGKILLKYVKE
B9: design_608_fd41b8f9-4da9-4c78-93ec-aaa316ed4933_446_dldesign_0_cycle1_af2pred (protein)
chain: LEATAEAYAEAILHAGEEAAKVAKKLSEELAEEVRKKAEEFAKKALDDPSKAKEYLKKAREYFKKVVEEVKEKL
B10: design_608_fd41b8f9-4da9-4c78-93ec-aaa316ed4933_323_dldesign_0_cycle1_af2pred (protein)
chain: VLEEVLKLGKEAAEALLKPNGKEEAAKLVEEAEKVVKSHPNAPTEASYVLVTMRRAVRKPDHEEGAKRVREAVEEAE
B11: design_608_fd41b8f9-4da9-4c78-93ec-aaa316ed4933_998_dldesign_0_cycle1_af2pred (protein)
chain: SELAKKAIEHLKKAIELAKTDPKYAPQIIAAAKAAIAALEKGDYEKAYKEASKALSIAYAAGNKEAEEELSEALYYIVKASK
B12: design_608_fd41b8f9-4da9-4c78-93ec-aaa316ed4933_265_dldesign_0_cycle1_af2pred (protein)
chain: GLKEELRKLATQYMHEAAEYAAEAEHLANRGGDLAEVEEAAKKAKEYAEKSIELMKEAGTEEEYEKAKKVAEKLIARAEAALKKK
B13: design_608_fd41b8f9-4da9-4c78-93ec-aaa316ed4933_750_dldesign_0_cycle1_af2pred (protein)
chain: GEETEKLKKELEKAEKEAKEALKKAKELTKEEAKKLLSEQAAKVAELAAESSKDKEVSKEAKKVLKEVRKEGKEILEEK
B14: design_608_fd41b8f9-4da9-4c78-93ec-aaa316ed4933_536_dldesign_0_cycle1_af2pred (protein)
chain: NNAEASKLAHEGYEYRAEGAQLSKKNPAKAAVLFEEAAKKFAEAAKLAEDPEDKKLLQAYADRALAEAKKAAAEAAKALA
B15: design_608_fd41b8f9-4da9-4c78-93ec-aaa316ed4933_669_dldesign_0_cycle1_af2pred (protein)
chain: KEELKKALEKTRKEVKAAAAGKPQDVIDVIRKGAKEAEKLNKNAGILLEAAANRAEFAGATPAEAAAIALKAIERAEKE
B16: design_608_fd41b8f9-4da9-4c78-93ec-aaa316ed4933_922_dldesign_0_cycle1_af2pred (protein)
chain: GETEKLREEAQKLMDEAVDLLDKAKTEEEVEKAVEIAEEAYKVAAKATPEIAESALKGYKGLKKMAEEIKKVLKK
B17: design_608_fd41b8f9-4da9-4c78-93ec-aaa316ed4933_627_dldesign_0_cycle1_af2pred (protein)
chain: SEKKKVGEEAYKVASRALSIAYAKGDKEFEEKAEELLEKVEEVKKNGNLEEAKKALEEAKALLKEAEKLAKER
B18: design_608_fd41b8f9-4da9-4c78-93ec-aaa316ed4933_704_dldesign_0_cycle1_af2pred (protein)
chain: DAAAATARALADQAVAAGKAGEEGDLATAKAARETLAALREELRKLVEEDPSVAPYASAGMAEGYQAIAEGFKKNS
B19: design_608_fd41b8f9-4da9-4c78-93ec-aaa316ed4933_913_dldesign_0_cycle1_af2pred (protein)
chain: ATLAELSAAFAKAYELIAEGEKASPEEGVKLMEKAKEEVEAARKLAEASADKEAALAGVERLAKRVEENKAKAEAKLKAA

biological target: VTCN1, Q7Z7D3
Sequence (Q7Z7D3 whole entry): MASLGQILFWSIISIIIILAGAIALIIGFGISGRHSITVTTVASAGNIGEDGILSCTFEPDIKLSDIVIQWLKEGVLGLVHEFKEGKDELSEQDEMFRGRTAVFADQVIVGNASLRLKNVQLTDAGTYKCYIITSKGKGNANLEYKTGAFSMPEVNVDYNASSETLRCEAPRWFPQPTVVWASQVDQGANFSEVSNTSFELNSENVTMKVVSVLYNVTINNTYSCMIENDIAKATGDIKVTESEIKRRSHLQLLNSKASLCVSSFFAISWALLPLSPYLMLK

Binding in a display sort, inactive:
B1 not found, B2 not found, B3 not found, B4 not found, B5 not found, B6 not found, B7 not found, B8 not found, B9 not found, B10 not found, B11 not found, B12 not found, B13 not found, B14 not found, B15 not found, B16 not found, B17 not found, B18 not found, B19 not found
